# Data published in PubChem BioAssay.
# Activity calls are given as the source filed them. Unless noted, no rule for the calls is given here.
# What was measured:
# [1] = hit retest on RPL19A-GFP reporter strain – cell-based, S. cerevisiae, flow cytometry, cherry picks, mother/daughter gates, confirmation (AID 2270;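 active = GFP response below 50% of the DMSO control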); conditions: 3 h, at 10 µM, stronger effect = lower value, 100 = same GFP as DMSO wells
# [2] = yeast TOR pathway reporter LAP4-GFP change – cell-based, cherry picks, flow cytometry, mother/daughter gates, confirmation (AID 2271;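 active = GFP response above 150% of the DMSO control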;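 also: ratio of sample to DMSO plate mean so 100% equals DMSO level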); conditions: S. cerevisiae LAP4-GFP strain, 3 h, at 10 µM, stronger effect = higher value
# [3] = TOR pathway CIT2 reporter hit retest – S. cerevisiae, GFP fusion, cherry picks, mother/daughter gates, confirmation (AID 2274;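 active = GFP response above 150% of the DMSO level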); conditions: S. cerevisiae CIT2-GFP strain, flow cytometry, 3 h, at 10 µM, stronger effect = higher value
# [4] = reduced mouse 2C T cell binding to pMHC/ICAM-1 vesicles – MLPCN validation set, flow cytometry, LFA-1/ICAM-1 modulator project, pilot screen (AID 2523;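 active = response below a set limit, under 55% cells CD8-positive and vesicle-bound, and CD8 cells' 90th-percentile brightness under 279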;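 as to vesicle binding response: mean PE anti-B7-1 fluorescence of CD8+ cells relative to row control; 100% = QL9-loaded vesicles with DMSO vehicle in the same plate row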); conditions: 2C mouse CD8+ T cells, at 7 µM, stronger effect = lower value; double positive events: measured here: CD8+/vesicle+ event percentage
# [5] = molecular target: Integrin beta-1 (Homo sapiens) + Integrin alpha-4 (Homo sapiens) (UniProt P13612+P05556); test: alpha4beta1 integrin LIBS antibody binding reduction – U937 cells, HUTS-21 mAb, flow cytometry, validation set, VLA-4 allosteric modulator project, pilot screen (AID 2674;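 active = inhibition above 50%, about 3 SD of the validation set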;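 also: antibody binding induced by the VLA-4 ligand LDV present at three times its Kd; 0% = LDV ligand with antibody and no compound and 100% = antibody without LDV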); conditions: HUTS-21 LIBS mAb binding, at 6.7 µM, stronger effect = higher value
# [6] = calorie-restriction mimetic ROS inhibitors, yeast – validation compound set, pilot screen (AID 2706;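 active = superoxide response below 65% of plate, a cut near 3 SD across the whole screen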;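 also: yeast exposed to compound for one week at 30 degrees C before staining; 100% = mean of all compound wells on the same plate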); conditions: S. cerevisiae aging, superoxide DHE fluorescence; at 10 µM; stronger effect = lower value
# [7] = molecular target: Beta-adrenergic receptor kinase 1 (Homo sapiens) (UniProt P25098); test: GRK2 binders displacing RNA aptamer, biochemical, validation, human GRK2, bead flow cytometry (AID 488806;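 active = aptamer binding inhibition above 30%, about 3 SD of noise from non-fluorescent compounds; inactive = inhibition at or below 30%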); conditions: bead-bound GRK2, FAM-aptamer displacement, at 10 µM, stronger effect = higher value
# [8] = molecular target: AP-2 complex subunit beta (Homo sapiens) (UniProt P63010); test: beta-arrestin/AP2 interaction blockers – biochemical, validation set, GST-AP2 beads, flow cytometry, pilot screen (AID 504541;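 active = inhibition above 54%, about 3 SD of non-fluorescent compounds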;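 also: AP2 carries R879A mutation and is captured from E. coli lysate; bead-bound FITC arrestin peptide fluorescence measuring arrestin peptide binding to AP2; 0% = DMSO wells and 100% = excess unlabeled arrestin peptide control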); conditions: FITC arrestin peptide, at 10 µM, stronger effect = higher value
# [9] = cytosolic pH regulators acting via V-ATPase – S. cerevisiae, pHLuorin, HTS validation (AID 504600; in the data active = response above about 15%;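 also: plate controls were DMSO for no effect and reference compound for full effect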); conditions: V-ATPase proton transport, at 10 µM, stronger effect = higher value
# [10] = test system: anti-desmoglein-3 scFv antibody binding to human DSG3; test: blockers of pathogenic pemphigus antibody–desmoglein-3 binding – biochemical, validation compound set, bead-based, flow cytometry, pilot screen (AID 588368;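 active = binding below the plate cutoff, the plate median minus 3 SD, with a reading above zero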;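 also: signal is the median channel fluorescence of bead-bound GFP antibody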); conditions: Protein G beads, DSG3-Fc, scFv-GFP binding, at 10 µM, stronger effect = lower value
# [11] = test system: Botulinum neurotoxin type F light chain protease (Clostridium botulinum); test: Clostridium botulinum type F light chain protease inhibitors, microsphere substrate cleavage, validation (AID 588459); conditions: multiplex microsphere protease substrate cleavage assay, flow cytometry; at 10 µM; stronger effect = higher value
# [12] = molecular target: Botulinum neurotoxin type A (Clostridium botulinum) (UniProt P0DPI0); test: BoNT/A light chain protease inhibitors, biochemical, multiplex microsphere flow cytometry, validation set (AID 588460); conditions: at 10 µM, stronger effect = higher value
# [13] = molecular target: Lethal factor (Bacillus anthracis) (UniProt P15917); test: Bacillus anthracis lethal factor inhibition, microsphere flow cytometry protease assay, validation at 10 µM (AID 588461); conditions: multiplex microsphere protease cleavage assay, stronger effect = higher value
# [14] = Nile Red efflux blockade in pump-expressing yeast – validation compound set, multiplex, phenotypic, pilot screen (AID 588506;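 active = efflux inhibition above 0.42, the validation set average plus 4 SD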;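 also: Nile Red retained in cells so higher fluorescence means more efflux inhibition; 0 = negative control wells and 1 = enniatin B 25 µM full block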); conditions: S. cerevisiae pump-expressing triplex, Nile Red efflux flow cytometry; at 10 µM; stronger effect = higher value
# [15] = molecular target: ATP-binding cassette sub-family B member 6 (Homo sapiens) (UniProt Q9NP58); test: blockers of ABCB6-driven porphyrin uptake – K562-ABCB6 cells, flow cytometry, validation set, pilot screen (AID 588550;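 active = inhibition above the screen-wide mean plus 3 SD, about 51%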;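 also: 0% = DMSO wells and 100% = benzethonium chloride 70 µM positive control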); conditions: K562-ABCB6 porphyrin accumulation, 1 h, at 10 µM, stronger effect = higher value
# [16] = AML differentiation inducers, ER-HoxA9 marrow cells – cell-based, GFP/MAC1 double positive, flow cytometry, validation set, primary screen (AID 588685;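 active = differentiation response of at least 50%, scaled between solvent and reference control, from cells with both markers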;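 also: compound exposure lasts four days before antibody staining and flow analysis; 0% = DMSO wells and 100% = 5 µM fulvestrant positive control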); conditions: stronger effect = higher value
# [17] = measured here: daughter cell gate
# [18] = measured here: mother cell gate
# [19] = measured here: mother cell gate response
# [20] = measured here: daughter cell gate response
# Sequence of ATP-binding cassette sub-family B member 6 (Homo sapiens) (Q9NP58 whole entry, looked up): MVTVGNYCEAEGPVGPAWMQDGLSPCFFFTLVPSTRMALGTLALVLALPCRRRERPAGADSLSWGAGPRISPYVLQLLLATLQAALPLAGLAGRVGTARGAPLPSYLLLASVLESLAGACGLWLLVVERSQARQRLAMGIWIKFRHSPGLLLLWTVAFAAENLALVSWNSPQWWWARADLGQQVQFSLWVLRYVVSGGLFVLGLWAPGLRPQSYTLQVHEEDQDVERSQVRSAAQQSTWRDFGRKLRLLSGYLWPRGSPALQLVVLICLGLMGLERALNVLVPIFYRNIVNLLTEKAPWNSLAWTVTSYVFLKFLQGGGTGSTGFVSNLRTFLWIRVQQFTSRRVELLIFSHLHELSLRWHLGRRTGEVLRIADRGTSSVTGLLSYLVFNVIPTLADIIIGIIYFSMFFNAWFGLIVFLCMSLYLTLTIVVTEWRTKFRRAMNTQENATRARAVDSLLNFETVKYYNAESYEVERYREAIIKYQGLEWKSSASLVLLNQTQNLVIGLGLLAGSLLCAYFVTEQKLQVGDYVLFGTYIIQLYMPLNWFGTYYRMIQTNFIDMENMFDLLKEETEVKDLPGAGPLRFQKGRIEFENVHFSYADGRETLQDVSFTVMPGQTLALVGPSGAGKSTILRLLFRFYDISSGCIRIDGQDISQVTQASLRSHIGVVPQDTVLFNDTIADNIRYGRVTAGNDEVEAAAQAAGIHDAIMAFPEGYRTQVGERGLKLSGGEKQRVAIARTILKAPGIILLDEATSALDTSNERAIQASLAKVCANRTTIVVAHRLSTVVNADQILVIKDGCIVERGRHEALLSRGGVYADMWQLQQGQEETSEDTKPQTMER
# Sequence of AP-2 complex subunit beta (Homo sapiens) (P63010 whole entry, looked up, one chain of several): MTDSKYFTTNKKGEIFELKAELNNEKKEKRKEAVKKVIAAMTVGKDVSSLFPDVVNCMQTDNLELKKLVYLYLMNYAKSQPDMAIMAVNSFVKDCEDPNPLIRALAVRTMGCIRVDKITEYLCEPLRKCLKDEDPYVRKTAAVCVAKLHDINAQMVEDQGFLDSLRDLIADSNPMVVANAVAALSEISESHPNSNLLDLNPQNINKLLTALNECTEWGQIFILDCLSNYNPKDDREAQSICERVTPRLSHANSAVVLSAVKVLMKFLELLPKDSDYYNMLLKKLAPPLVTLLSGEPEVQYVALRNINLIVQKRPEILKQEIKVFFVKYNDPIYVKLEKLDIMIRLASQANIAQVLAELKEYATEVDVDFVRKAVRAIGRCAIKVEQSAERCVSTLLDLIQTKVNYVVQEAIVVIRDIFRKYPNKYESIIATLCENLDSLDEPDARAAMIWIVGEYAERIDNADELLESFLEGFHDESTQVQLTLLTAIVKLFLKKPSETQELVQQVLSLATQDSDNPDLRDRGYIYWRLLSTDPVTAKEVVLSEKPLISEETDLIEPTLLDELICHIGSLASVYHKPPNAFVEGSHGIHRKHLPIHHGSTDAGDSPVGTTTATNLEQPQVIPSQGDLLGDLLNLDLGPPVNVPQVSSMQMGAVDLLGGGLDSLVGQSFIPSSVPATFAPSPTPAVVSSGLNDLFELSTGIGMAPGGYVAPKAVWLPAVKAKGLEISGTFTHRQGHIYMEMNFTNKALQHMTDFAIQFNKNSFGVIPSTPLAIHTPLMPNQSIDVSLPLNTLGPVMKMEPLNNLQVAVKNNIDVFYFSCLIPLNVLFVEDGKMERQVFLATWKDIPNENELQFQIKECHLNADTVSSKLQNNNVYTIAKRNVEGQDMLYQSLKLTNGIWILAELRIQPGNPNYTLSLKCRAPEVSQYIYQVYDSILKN
# Sequence of Botulinum neurotoxin type A (Clostridium botulinum) (P0DPI0 whole entry, looked up): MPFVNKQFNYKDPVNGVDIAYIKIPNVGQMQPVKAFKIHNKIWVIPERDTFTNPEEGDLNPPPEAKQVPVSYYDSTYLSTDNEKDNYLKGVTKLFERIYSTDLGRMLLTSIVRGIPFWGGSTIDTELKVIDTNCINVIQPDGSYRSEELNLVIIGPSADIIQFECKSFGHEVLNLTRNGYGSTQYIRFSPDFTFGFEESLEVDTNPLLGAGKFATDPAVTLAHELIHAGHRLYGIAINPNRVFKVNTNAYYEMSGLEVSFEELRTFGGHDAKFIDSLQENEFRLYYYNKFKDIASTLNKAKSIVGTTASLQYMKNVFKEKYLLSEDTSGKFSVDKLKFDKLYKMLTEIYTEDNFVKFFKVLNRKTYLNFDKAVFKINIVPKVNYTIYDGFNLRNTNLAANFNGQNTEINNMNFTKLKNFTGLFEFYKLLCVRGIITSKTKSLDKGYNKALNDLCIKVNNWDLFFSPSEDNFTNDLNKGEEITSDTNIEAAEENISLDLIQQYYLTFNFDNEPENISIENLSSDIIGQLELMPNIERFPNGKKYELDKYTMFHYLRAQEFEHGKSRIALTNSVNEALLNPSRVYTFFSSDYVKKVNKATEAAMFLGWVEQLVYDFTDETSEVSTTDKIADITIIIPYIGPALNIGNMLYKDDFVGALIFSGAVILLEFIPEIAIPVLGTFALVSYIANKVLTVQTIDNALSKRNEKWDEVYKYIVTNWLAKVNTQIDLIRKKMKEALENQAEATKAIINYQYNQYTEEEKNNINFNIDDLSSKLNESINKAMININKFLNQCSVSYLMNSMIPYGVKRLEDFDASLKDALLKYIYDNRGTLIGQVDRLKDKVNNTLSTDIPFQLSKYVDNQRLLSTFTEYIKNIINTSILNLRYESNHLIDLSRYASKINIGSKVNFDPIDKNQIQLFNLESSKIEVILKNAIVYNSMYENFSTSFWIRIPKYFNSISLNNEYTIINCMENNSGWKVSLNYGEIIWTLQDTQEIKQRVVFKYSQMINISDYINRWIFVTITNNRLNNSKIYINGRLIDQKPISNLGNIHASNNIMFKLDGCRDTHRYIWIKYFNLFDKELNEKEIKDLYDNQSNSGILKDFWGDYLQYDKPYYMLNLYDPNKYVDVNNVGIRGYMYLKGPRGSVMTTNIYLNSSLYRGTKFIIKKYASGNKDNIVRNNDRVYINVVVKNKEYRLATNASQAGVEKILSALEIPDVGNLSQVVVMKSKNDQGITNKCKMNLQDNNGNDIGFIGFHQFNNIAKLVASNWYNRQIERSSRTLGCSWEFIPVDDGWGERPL
# Sequence of Integrin beta-1 (Homo sapiens) + Integrin alpha-4 (Homo sapiens) (P05556 whole entry, looked up): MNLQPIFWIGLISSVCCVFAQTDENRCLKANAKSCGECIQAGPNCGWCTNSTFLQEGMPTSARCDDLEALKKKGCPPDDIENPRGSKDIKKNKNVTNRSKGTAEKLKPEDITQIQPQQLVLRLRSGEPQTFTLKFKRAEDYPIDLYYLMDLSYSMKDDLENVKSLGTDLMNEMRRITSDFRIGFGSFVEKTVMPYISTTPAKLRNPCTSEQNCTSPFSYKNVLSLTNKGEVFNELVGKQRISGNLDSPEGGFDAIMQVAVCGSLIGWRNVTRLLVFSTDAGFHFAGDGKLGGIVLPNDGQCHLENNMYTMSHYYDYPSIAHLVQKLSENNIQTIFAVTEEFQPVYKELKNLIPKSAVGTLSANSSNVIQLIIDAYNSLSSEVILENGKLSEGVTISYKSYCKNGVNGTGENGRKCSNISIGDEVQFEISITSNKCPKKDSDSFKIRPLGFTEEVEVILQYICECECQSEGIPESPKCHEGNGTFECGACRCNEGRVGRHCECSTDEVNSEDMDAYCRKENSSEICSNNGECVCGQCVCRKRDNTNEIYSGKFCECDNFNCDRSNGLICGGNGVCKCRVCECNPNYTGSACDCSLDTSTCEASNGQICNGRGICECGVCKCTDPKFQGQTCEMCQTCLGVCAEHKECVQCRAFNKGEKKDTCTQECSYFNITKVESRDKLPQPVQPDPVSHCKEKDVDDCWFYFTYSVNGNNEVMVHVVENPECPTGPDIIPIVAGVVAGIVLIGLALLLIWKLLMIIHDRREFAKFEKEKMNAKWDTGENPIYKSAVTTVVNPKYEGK
# Sequence of Integrin beta-1 (Homo sapiens) + Integrin alpha-4 (Homo sapiens) (P13612 whole entry, looked up): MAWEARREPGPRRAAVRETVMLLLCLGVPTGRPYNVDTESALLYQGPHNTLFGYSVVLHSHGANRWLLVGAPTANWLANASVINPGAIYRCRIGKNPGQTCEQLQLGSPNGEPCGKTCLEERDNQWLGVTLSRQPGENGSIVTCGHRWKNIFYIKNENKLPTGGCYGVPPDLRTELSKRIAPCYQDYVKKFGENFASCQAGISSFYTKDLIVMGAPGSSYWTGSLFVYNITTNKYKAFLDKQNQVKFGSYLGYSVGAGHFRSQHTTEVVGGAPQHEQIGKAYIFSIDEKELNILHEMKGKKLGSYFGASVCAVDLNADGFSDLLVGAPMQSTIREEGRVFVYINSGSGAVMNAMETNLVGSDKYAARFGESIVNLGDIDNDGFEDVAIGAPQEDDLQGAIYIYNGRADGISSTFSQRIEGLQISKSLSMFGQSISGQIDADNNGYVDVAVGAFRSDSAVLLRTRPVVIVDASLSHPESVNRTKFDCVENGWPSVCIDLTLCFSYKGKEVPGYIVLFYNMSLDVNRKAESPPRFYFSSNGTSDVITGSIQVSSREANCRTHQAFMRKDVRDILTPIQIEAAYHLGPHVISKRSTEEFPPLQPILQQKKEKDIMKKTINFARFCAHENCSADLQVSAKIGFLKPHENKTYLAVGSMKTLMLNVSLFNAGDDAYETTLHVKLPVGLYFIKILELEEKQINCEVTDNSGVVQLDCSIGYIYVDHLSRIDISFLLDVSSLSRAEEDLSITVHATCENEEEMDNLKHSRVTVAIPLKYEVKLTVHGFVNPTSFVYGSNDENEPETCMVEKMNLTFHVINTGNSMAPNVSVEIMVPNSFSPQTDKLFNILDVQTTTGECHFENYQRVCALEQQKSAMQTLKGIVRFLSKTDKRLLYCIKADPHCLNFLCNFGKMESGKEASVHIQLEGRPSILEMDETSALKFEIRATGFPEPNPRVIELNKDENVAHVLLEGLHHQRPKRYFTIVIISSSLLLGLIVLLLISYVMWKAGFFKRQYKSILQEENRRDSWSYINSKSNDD
smiles,measurement,setting,value
CC1(C)OC(c2ccccc2)=C/C(=C/C=C2C(=O)NC(=S)NC2=O)O1,GFP response vs DMSO,[1],97.8% (inactive)
same,GFP response vs DMSO,[1]; [17],99.3%
same,GFP response vs DMSO,[1]; [18],98.5%
same,GFP response relative to DMSO,[2],203% (active)
same,GFP response relative to DMSO,[2]; [19],160%
same,"GFP response, % of DMSO",[3],119% (inactive)
same,"GFP response, % of DMSO",[3]; [17],121%
same,"GFP response, % of DMSO",[3]; [18],117%
O=C1NC(=O)N(CCc2ccc(F)cc2)C(=O)/C1=C/c1ccco1,GFP response vs DMSO,[1],98% (inactive)
same,GFP response vs DMSO,[1]; [17],99.4%
same,GFP response vs DMSO,[1]; [18],97%
same,GFP response relative to DMSO,[2],104% (inactive)
same,GFP response relative to DMSO,[2]; [20],106%
same,GFP response relative to DMSO,[2]; [19],104%
same,"GFP response, % of DMSO",[3],98.4% (inactive)
same,"GFP response, % of DMSO",[3]; [17],100%
same,"GFP response, % of DMSO",[3]; [18],93.7%
CCN1C(=O)NC(=O)/C(=C\c2cn(CC(=O)N3CCCC3)c3ccccc23)C1=O,GFP response vs DMSO,[1],97.3% (inactive)
same,GFP response vs DMSO,[1]; [17],97.3%
same,GFP response vs DMSO,[1]; [18],96.9%
same,GFP response relative to DMSO,[2],102% (inactive)
same,GFP response relative to DMSO,[2]; [20],102%
same,GFP response relative to DMSO,[2]; [19],102%
same,"GFP response, % of DMSO",[3],100% (inactive)
same,"GFP response, % of DMSO",[3]; [17],101%
same,"GFP response, % of DMSO",[3]; [18],100%
COc1cc(/C=C2\C(=O)NC(=O)N(c3ccccc3)C2=O)c([N+](=O)[O-])cc1OC,double positive events,[4],61.7%
same,vesicle binding response,[4],106% (inactive)
same,inhibition,[5],13.7% (inactive)
same,superoxide response (% of plate),[6],102% (inactive)
same,aptamer binding inhibition,[7],3% (inactive)
same,inhibition,[8],5.39% (inactive)
same,response,[9],3.62% (inactive)
same,binding (% of control),[10],105% (inactive)
same,inhibition,[11],-4.1% (inactive)
same,inhibition,[12],-1.1% (inactive)
same,inhibition,[13],-1.8% (inactive)
same,efflux inhibition (fraction of control),[14],-0.09 (inactive)
same,inhibition,[15],-21% (inactive)
same,differentiation response,[16],-8.96% (inactive)
COc1ccc2c3c([nH]c2c1)C(C)=NCC3,double positive events,[4],57.1%
same,vesicle binding response,[4],218% (inactive)
same,inhibition,[5],-16.1% (inactive)
same,superoxide response (% of plate),[6],102% (inactive)
same,aptamer binding inhibition,[7],-10% (inactive)
same,inhibition,[8],10.6% (inactive)
same,response,[9],-11.3% (inactive)
same,binding (% of control),[10],172% (inactive)
same,inhibition,[11],-22.6% (inactive)
same,inhibition,[12],-5.4% (inactive)
same,inhibition,[13],-104% (inactive)
same,efflux inhibition (fraction of control),[14],-0.24 (inactive)
same,inhibition,[15],-229% (inactive)
same,differentiation response,[16],20.8% (inactive)
Cc1nc2ccccc2c(=O)n1-c1ccc(C(=O)O)cc1,double positive events,[4],63.4%
same,vesicle binding response,[4],165% (inactive)
same,inhibition,[5],2.93% (inactive)
same,superoxide response (% of plate),[6],96.8% (inactive)
same,aptamer binding inhibition,[7],3% (inactive)
same,inhibition,[8],34.5% (inactive)
same,response,[9],-10.1% (inactive)
same,binding (% of control),[10],101% (inactive)
same,inhibition,[11],0.9% (inactive)
same,inhibition,[12],-0.2% (inactive)
same,inhibition,[13],-5.6% (inactive)
same,efflux inhibition (fraction of control),[14],-0.43 (inactive)
same,inhibition,[15],-3% (inactive)
same,differentiation response,[16],-8.96% (inactive)
CC(CCc1ccccc1)NC(C)C(O)c1ccc(O)cc1 (stereo not given),double positive events,[4],49%
same,vesicle binding response,[4],166% (inactive)
same,inhibition,[5],-20.8% (inactive)
same,superoxide response (% of plate),[6],111% (inactive)
same,aptamer binding inhibition,[7],1% (inactive)
same,inhibition,[8],2.09% (inactive)
same,response,[9],5.84% (inactive)
same,binding (% of control),[10],95.4% (inactive)
same,inhibition,[11],-3.5% (inactive)
same,inhibition,[12],-0.8% (inactive)
same,inhibition,[13],-0.5% (inactive)
same,efflux inhibition (fraction of control),[14],-0.28 (inactive)
same,inhibition,[15],10% (inactive)
same,differentiation response,[16],-16.4% (inactive)
Cc1cc(NS(=O)(=O)c2ccc(N)cc2)no1,inhibition,[11],0% (inactive)
same,inhibition,[12],0.1% (inactive)
c1ccc2c(c1)OCC(C1=NCCN1)O2 (stereo not given),double positive events,[4],56.2%
same,vesicle binding response,[4],163% (inactive)
same,inhibition,[5],0.69% (inactive)
same,superoxide response (% of plate),[6],90.8% (inactive)
same,aptamer binding inhibition,[7],1% (inactive)
same,inhibition,[8],-3.31% (inactive)
same,response,[9],3.01% (inactive)
same,binding (% of control),[10],99.6% (inactive)
same,inhibition,[11],-2.1% (inactive)
same,inhibition,[12],0.1% (inactive)
same,inhibition,[13],0.2% (inactive)
same,efflux inhibition (fraction of control),[14],-0.12 (inactive)
same,inhibition,[15],7% (inactive)
same,differentiation response,[16],-19.6% (inactive)
c1cnc2c(c1)ccc1ncccc12,double positive events,[4],64.8%
same,vesicle binding response,[4],165% (inactive)
same,inhibition,[5],0.59% (inactive)
same,superoxide response (% of plate),[6],83.3% (inactive)
same,aptamer binding inhibition,[7],8% (inactive)
same,inhibition,[8],-6.24% (inactive)
same,response,[9],21.4% (active)
same,binding (% of control),[10],102% (inactive)
same,inhibition,[11],-4.1% (inactive)
same,inhibition,[12],-0.7% (inactive)
same,inhibition,[13],-2.4% (inactive)
same,efflux inhibition (fraction of control),[14],0.08 (inactive)
same,inhibition,[15],4% (inactive)
same,differentiation response,[16],-17.8% (inactive)
CCCC(=O)OCC[N+](C)(C)C,double positive events,[4],63.6%
same,vesicle binding response,[4],145% (inactive)
same,inhibition,[5],14.2% (inactive)
same,superoxide response (% of plate),[6],92.5% (inactive)
same,aptamer binding inhibition,[7],4% (inactive)
same,inhibition,[8],5.57% (inactive)
same,response,[9],5.81% (inactive)
same,binding (% of control),[10],108% (inactive)
same,inhibition,[11],-3.8% (inactive)
same,inhibition,[12],-2.9% (inactive)
same,inhibition,[13],1.4% (inactive)
same,efflux inhibition (fraction of control),[14],-0.06 (inactive)
same,inhibition,[15],13% (inactive)
same,differentiation response,[16],2.46% (inactive)
Cn1c(=O)c2[nH]cnc2n(C)c1=O,inhibition,[11],2.7% (inactive)
same,inhibition,[12],-2% (inactive)
CN1[C@@H]2CC[C@H]1CC(OC(=O)C1C=Nc3ccccc31)C2 (stereo not given in full),double positive events,[4],52.3%
same,vesicle binding response,[4],136% (inactive)
same,inhibition,[5],20.3% (inactive)
same,superoxide response (% of plate),[6],111% (inactive)
same,aptamer binding inhibition,[7],0% (inactive)
same,inhibition,[8],-15.4% (inactive)
same,response,[9],-15% (inactive)
same,binding (% of control),[10],93.3% (inactive)
same,inhibition,[11],1.4% (inactive)
same,inhibition,[12],-0.6% (inactive)
same,inhibition,[13],4.3% (inactive)
same,efflux inhibition (fraction of control),[14],-0.2 (inactive)
same,inhibition,[15],7% (inactive)
same,differentiation response,[16],-3.43% (inactive)
CN1CCN2c3ccccc3Cc3ccccc3C2C1 (stereo not given),inhibition,[11],0.3% (inactive)
same,inhibition,[12],0.5% (inactive)
CCC1(c2ccccc2)C(=O)NCNC1=O,inhibition,[11],0% (inactive)
same,inhibition,[12],-0.9% (inactive)
CCCC(C)(COC(N)=O)COC(=O)NC(C)C (stereo not given),double positive events,[4],64.3%
same,vesicle binding response,[4],111% (inactive)
same,inhibition,[5],23.6% (inactive)
same,superoxide response (% of plate),[6],94.5% (inactive)
same,aptamer binding inhibition,[7],6% (inactive)
same,inhibition,[8],-2.17% (inactive)
same,response,[9],9.22% (inactive)
same,binding (% of control),[10],101% (inactive)
same,inhibition,[11],0.5% (inactive)
same,inhibition,[12],1.4% (inactive)
same,inhibition,[13],6.3% (inactive)
same,efflux inhibition (fraction of control),[14],-0.13 (inactive)
same,inhibition,[15],6% (inactive)
same,differentiation response,[16],44.3% (inactive)
